Reference: PubChem BioAssay (EPA / NIEHS)
Activity calls are given as the source filed them. Rule for the calls: active = hit-call score of the fitted dose curve at least 0.9, where 1 is the maximum; inactive = score below 0.9.

Assay: APR_HepG2_CellCycleArrest_72hr: Apredica 72-hour HepG2 Assay for Cell Cycle Arrest (AID 2282914)
Settings: high-content imaging, actives raise or lower the signal
Method: APR_HepG2_72hr is a cell-based, multiplexed-readout assay that uses HepG2, a human liver cell line, with measurements taken at 72 hours after chemical dosing in a 384-well plate.APR_HepG2_CellCycleArrest_72hr is one of 10 assay component(s) measured or calculated from the APR_HepG2_72hr assay. It is designed to make measurements of cell phenotype, a form of morphology reporter, as detected with fluorescence intensity signals by HCS Fluorescent Imaging technology.Data from the assay component APR_HepG2_CellCycleArrest_72hr was analyzed into 1 assay endpoint. This assay endpoint, APR_HepG2_CellCycleArrest_72hr, was analyzed with bidirectional fitting relative to DMSO as the negative control and baseline of activity. Using a type of morphology reporter, measures of all nuclear dna for gain or loss-of-signal activity can be used to understand the signaling at the pathway-level as they relate to the gene . Furthermore, this assay endpoint can be referred to as a primary readout, because this assay has produced multiple assay endpoints where this one serves a signaling function. To generalize the intended target to other relatable targets, this assay endpoint is annotated to the cell cycle intended target family, where the subfamily is arrest.
Cells were treated with dimethyl sulfoxide (DMSO) as a solvent control at a final concentration of 0.5% v/v or with compounds in DMSO with a resulting final DMSO concentration of 0.5% v/v. Compound treatment was done at concentrations of 0.39, 0.78, 1.56, 3.12, 6.24, 12.5, 25, 50, 100, and 200 uM in duplicate on each plate. Cells were treated with compounds for 1, 24, or 72 hr. Carbonyl […] m-chloro-phenylhydrazone (CCCP) and taxol were used as positive controls for mitochondrial function and cytoskeletal stability, respectively; DMSO served as the negative control for this experiment. Cells were fixed by the direct addition of 50 uL formaldehyde in Hank's Balanced Salt Solution (HBSS) to a final concentration of 3.7%. After incubation in the fixation medium for 30 min at room temperature (293-298 K), cells were rinsed twice with HBSS and treated with cell permeabilization buffer (16 uL of 0.5% Triton X-100) for 10 min at room temperature (293-298 K) before labeling. For mitochondrial membrane potential and mitochondrial measurements, pre-fixed cells were incubated with 50 uL of MitoTracker Red CMXRos (Invitrogen) at a concentration of 250 nM for 30 min before fixation. In the remaining cases, post-fixed cells were labeled by incubation with a multiplexed mixture of primary antibodies in HBSS for 60 min at room temperature (293-298 K) to detect immunoreactivity of c-Jun (1:500), phospho-histone H3 (1:100), phospho-histone H2A.x (1:200), p53 (1:400), alpha-tubulin (1:200) and Hoechst 33342 (2 ug/mL). Cells were labeled for multiplexed imaging on two separate plates: a) Hoechst 33342, MitoTracker Red, phospho-histone H3, and alpha-tubulin, and b) Hoechst 33342, phospho-histone H2A.x, and c-Jun. A final rinse with HBSS (50 uL) was performed before analysis. The primary and secondary antibodies for the proteins were phospho-histone H3 (rabbit anti-phospho-histone H3 and FITC-donkey anti-rabbit IgG), phospho-histone H2A.x (mouse anti-phospho-histone H2A.x and FITC-donkey anti-mouse IgG), c-Jun (rabbit anti-phospho-c-Jun and Cy3-donkey anti-rabbit IgG), p53 (sheep anti-p53 and Cy5-donkey anti-sheep IgG), alpha-tubulin (mouse anti-alpha-tubulin and Cy5-donkey anti-mouse IgG). These antibodies are available as the CellCiphr HepG2 assay kit (Millipore).Digital images of each well were captured using a Cellomics ArrayScan VTI (Thermo Scientific Cellomics) (0.8 NA objective, 0.63x optical coupler, and XF-93 filter set) at 20x magnification. The images were acquired using the autofocus feature of the ArrayScan instrument, which entails the following steps. First, the camera focuses on channel 1 (Hoechst 33342), where nuclei are identified. Second, a Z offset of 1 um is used for capturing mitochondria (MitoTracker Red). […]

Structure (SMILES)	outcome	AC50
Cc1ccc(N)cc1N	inactive	–
O=C(O)C1C(C(=O)O)C2(Cl)C(Cl)=C(Cl)C1(Cl)C2(Cl)Cl (stereo not given)	inactive	–
Cc1ccc([N+](=O)[O-])cc1C	inactive	–
[N-]=[N+]=[N-]	inactive	–
CCOS(=O)(=O)OCC	inactive	–
CCCCCCCc1ccc(O)cc1	inactive	–
CC(Cc1ccc(OCC(=O)O)cc1)NCC(O)c1csc(C(F)(F)F)n1 (stereo not given)	inactive	–
CSC(C)(C)C=NO	inactive	–
Cc1cccc(N)c1	inactive	–
ClC(Cl)(Cl)c1ccccc1	inactive	–
CCCCN(CCCC)N=O	inactive	–
CC(C)(C)OOC(C)(C)C	inactive	–
OCC1CO1 (stereo not given)	inactive	–
COCCOCCO	inactive	–
CCOP(=S)(OCC)SCSCC	–	111 µM (active)
c1nc[nH]n1	inactive	–
CC(Cl)(Cl)C(=O)O	inactive	–
CCC1(c2ccccc2)C(=O)N=C(O)NC1=O (stereo not given)	inactive	–
CN(C)C(=O)Cl	inactive	–
CCOP(=S)(Oc1ccc([N+](=O)[O-])cc1)c1ccccc1 (stereo not given)	inactive	–

Structure (SMILES)	outcome	AC50
O=[N+]([O-])c1ccccc1	inactive	–
CCCN(CCC)c1c([N+](=O)[O-])cc(C(C)C)cc1[N+](=O)[O-]	–	35.4 µM (active)
CCNc1nc(Cl)nc(NC(C)(C)C)n1	inactive	–
O=[N+]([O-])c1ccc(Cl)c(Cl)c1	inactive	–
c1cc2c3c(cccc3c1)CC2	inactive	–
O=P(Oc1ccccc1)(Oc1ccccc1)Oc1ccccc1	–	75.5 µM (active)
CCCCN(CCCC)SN(C)C(=O)Oc1cccc2c1OC(C)(C)C2	–	23.3 µM (active)
CCCCc1ccccc1	inactive	–
Nc1ccc(Cl)cc1	inactive	–
CCOc1ccc(C(C)(C)COCc2cccc(Oc3ccccc3)c2)cc1	–	85.5 µM (active)
Nc1ccc2ccccc2c1	–	88.9 µM (active)
CCC(C)(C)c1ccc(O)cc1	–	108 µM (active)
CCOC(=O)c1ccccc1C(=O)OCC	inactive	–
ClC1=C(Cl)C2(Cl)C3C(Cl)C(Cl)CC3C1(Cl)C2(Cl)Cl (stereo not given)	inactive	–
O=C(O)C(Cl)Cl	inactive	–
c1ccc(OP(Oc2ccccc2)Oc2ccccc2)cc1	inactive	–
c1ccc2c(c1)Nc1ccccc1S2	inactive	–
ClC(Cl)c1ccccc1	inactive	–
O=P1(N(CCCl)CCCl)NCCCO1 (stereo not given)	inactive	–
CCN(CC)c1ccccc1	inactive	–
